# According to the supplement of paper PMC7801607:
# How the values were obtained:
# [1] = tested on: CHO; test: % viability of CHO cells (MTT); higher = less toxic; settings: 48 h
# In short: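 CHO cells seeded at 10^6 cells/well were exposed to compound at 2 or 20 µM for 48 h. Survival, as percent of untreated cells, was measured with the colorimetric tetrazolium (MTT) assay.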
# [2] = tested on: HepG2-A16-CD81; test: % inhibition of HepG2 viability (CellTiter-Glo); higher = more toxic; settings: 5 µM
# [3] = tested on: Plasmodium falciparum NF54 stage IV/V gametocytes; test: % inhibition of gametocyte viability (PrestoBlue); higher = more inhibition; settings: 48 h
# In short: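 Compound was tested at 1 or 5 µM against Stage IV/V NF54 gametocytes plated at 100 µL/well (2% gametocytaemia, 5% haematocrit). After 48 h of stationary, hypoxic incubation at 37 °C, 10 µL PrestoBlue was added for 2 h before reading 612 nm fluorescence from 70 µL of transferred supernatant. Gametocyte viability inhibition, as a percentage, was scaled against vehicle and kill controls from a single run.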
# [4] = tested on: Plasmodium falciparum NF54 asexual blood stage; test: % inhibition of asexual blood stage proliferation (pLDH); higher = more inhibition; settings: 72 h
# In short: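 In 96-well plates, compound at 2 or 20 µM was added to Plasmodium falciparum NF54 ring-stage cultures (1% haematocrit, 2% parasitaemia). Plates were incubated for 72 h at 37 °C in 4% CO2, 3% O2 and 93% N2, and survival was then read at 620 nm using the parasite lactate dehydrogenase assay. Inhibition of asexual proliferation, expressed as a percentage, was normalised to controls.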
# [5] = tested on: Plasmodium falciparum NF54 stage IV/V gametocytes; test: % inhibition of gametocyte viability (ATP bioluminescence); higher = more inhibition; settings: 24 h
# In short: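 Density gradients were used to enrich stage IV/V NF54 gametocytes, which were then seeded into 96-well plates at 30,000 per well with compound at 1 or 5 µM. The plates were incubated at 37 °C for 24 h, and ATP was measured with the Promega BacTiter Glo bioluminescence system. Percent inhibition of gametocyte viability was normalised to the plate controls from a single run.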
# [6] = tested on: Plasmodium falciparum NF54 stage IV/V gametocytes; test: % inhibition of gametocyte viability (luciferase reporter); higher = more inhibition; settings: 48 h
# In short: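 Luminescence from 30 µL lysate combined with 30 µL Promega luciferin substrate was recorded on a GloMax-Multi+ reader using 10 s integration. The lysate came from stage IV/V NF54-Pfs16-GFP-Luc gametocytes (2% gametocytaemia, 2% haematocrit) held with compound at 1 or 5 µM for 48 h at 37 °C under stationary, hypoxic conditions. Percent inhibition was normalised against controls run once.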
# [7] = tested on: Plasmodium berghei ANKA liver stage in HepG2-A16-CD81; test: % inhibition of liver stage parasite viability (luciferase); higher = more inhibition; settings: 5 µM; 48 h
# Experimental: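 Single-concentration screen of the MMV Pandemic Response Box. P. falciparum NF54 asexual blood stages: pLDH assay, 72 h at 37 °C, 2 and 20 µM, n=2. Stage IV/V gametocytes (NF54): luciferase reporter (NF54-Pfs16-GFP-Luc, 48 h), ATP bioluminescence (24 h) and PrestoBlue (48 h) at 1 and 5 µM, n=1. P. berghei liver stage (luciferase in HepG2-A16-CD81, 48 h post infection) at 5 µM, n=4. All normalised to DMSO and kill controls as % inhibition.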
# 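Wherever % inhibition of HepG2 viability (CellTiter-Glo) is given: HepG2-A16-CD81 hepatoma cells plated as in the liver-stage assay but without sporozoites, with DMSO wells as negative and 25 µM puromycin as positive control.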
SMILES,% viability of CHO cells ([1]; 2 µM),% viability of CHO cells ([1]; 20 µM),% inhibition of HepG2 viability [2],% inhibition of gametocyte viability ([3]; 1 µM),% inhibition of gametocyte viability ([3]; 5 µM),% inhibition of asexual blood stage proliferation ([4]; 2 µM),% inhibition of asexual blood stage proliferation ([4]; 20 µM),% inhibition of gametocyte viability ([5]; 1 µM),% inhibition of gametocyte viability ([5]; 5 µM),% inhibition of gametocyte viability ([6]; 1 µM),% inhibition of gametocyte viability ([6]; 5 µM),% inhibition of liver stage parasite viability [7]
O=C(c1ccccc1)N1CCN(c2ccccc2NC(=O)C(Cl)(Cl)Cl)CC1,113%,74.3%,3.18%,< 0%,5.75%,50.4%,118%,< 0%,< 0%,< 0%,< 0%,28.1%
CC(C)c1ccc(COc2cccc(-c3cc(S(C)=O)c(C#N)c(=O)[nH]3)c2)cc1 (centres undefined),91%,106%,3.83%,< 0%,28.5%,18%,56.2%,51.9%,82.8%,< 0%,< 0%,32.5%
O=C(NCc1cccc2ccccc12)c1cccs1,101%,134%,7.63%,13.5%,24.3%,-14.2%,-4.95%,< 0%,< 0%,< 0%,< 0%,-19.8%
O=C(c1cc(O)nc2ccccc12)N1CCN(c2ccccc2)CC1,95.9%,52.7%,-2.09%,< 0%,< 0%,24.8%,48.3%,4.72%,10.4%,< 0%,< 0%,34.2%
CCC[C@H](NC(=O)[C@@H]1[C@H]2CCC[C@H]2CN1C(=O)[C@@H](NC(=O)[C@@H](NC(=O)c1cnccn1)C1CCCCC1)C(C)(C)C)C(=O)C(=O)NC1CC1,94.8%,100%,-4.56%,< 0%,7.89%,49.1%,57%,6.88%,10.7%,3.5%,< 0%,6.72%
Nc1nc(-c2ccccc2)nc2[nH]nc(Nc3ccc(C(F)(F)F)cc3)c12,80.5%,60.9%,-9.27%,15%,7.65%,20%,80.5%,< 0%,< 0%,< 0%,< 0%,53.1%
COc1ccc2nc(-c3ccccc3)cc(O)c2c1,85.4%,80.2%,6.13%,< 0%,7.99%,66.9%,94.3%,29.5%,13.5%,< 0%,8.89%,78.6%
COc1ccc(SC(=O)N[C@H](CCC(=O)O)C(=O)O)cc1,114%,122%,3.46%,< 0%,58.8%,58.1%,103%,< 0%,6.16%,23.9%,62.8%,19.9%
O=[N+]([O-])c1cn(Cc2nc(O)nc(O)c2Br)cn1,95.9%,109%,-3.1%,9.08%,21.3%,38.7%,55.8%,0.137%,< 0%,< 0%,4.07%,19.1%
OB1OCc2c1ccc(Cl)c2F,95.7%,101%,-0.44%,8.58%,< 0%,0.633%,36.7%,< 0%,< 0%,< 0%,< 0%,7.88%
COc1ccc(SCC(=O)N2c3ccccc3Sc3ccccc32)cc1,91%,110%,7.46%,< 0%,< 0%,0.401%,35.5%,< 0%,< 0%,< 0%,< 0%,31.1%
CN1CCN(c2ccc3[nH]c(-c4ccc5[nH]c(-c6ccc(O)cc6)nc5c4)nc3c2)CC1,106%,115%,18.2%,< 0%,< 0%,82.9%,80.9%,< 0%,< 0%,< 0%,20.9%,-6.69%
NC(=O)c1nccn([C@@H]2O[C@H](CO)[C@@H](O)[C@H]2O)c1=O,91.2%,105%,4.39%,5.72%,19.8%,11.7%,53.8%,< 0%,< 0%,7.58%,< 0%,14.7%
CC(C)(C)c1ccc(C(Cn2cccc(C(F)(F)F)c2=O)NC2Cc3ccccc3C2)cc1 (centres undefined),106%,94.3%,-1.5%,10%,21.3%,32.7%,69.1%,< 0%,< 0%,< 0%,3.42%,2.01%
O=c1oc2ccc(Br)cc2cc1CSc1ncc[nH]1,112%,73.8%,3.9%,11.2%,7.96%,-5.59%,79%,6.38%,5.34%,4.59%,< 0%,-13.1%
CC(C)N(c1cc(-c2ccccc2)sc1C(=O)O)C(=O)[C@H]1CC[C@H](C)CC1,91.8%,103%,-2.07%,18.3%,14.3%,28.8%,44.9%,4.36%,< 0%,4.34%,< 0%,20.5%
NC(=S)N/N=C/c1ncccc1N,111%,48.6%,-22.6%,80.3%,91.2%,73.5%,78.5%,< 0%,15.5%,1.59%,5.86%,63.5%
c1ccc(Cn2c(-c3ccccn3)nc3ccccc32)cc1,75.8%,117%,1.97%,-0.335%,3.56%,5.52%,19.5%,< 0%,< 0%,< 0%,11.3%,-11%
CCCCCOc1ccc(/C=C2\Oc3c(ccc(O)c3O)C2=O)c(O)c1,123%,127%,3.16%,< 0%,< 0%,2.75%,90.6%,< 0%,< 0%,< 0%,< 0%,15.2%
Nc1nc(F)nc2c1ncn2[C@H]1O[C@@H](CO)[C@H](O)[C@@H]1O,33.8%,4.44%,77.8%,21.2%,19.8%,67.3%,72.4%,11.1%,< 0%,4.93%,35.8%,76%
O=C1[C@H](CC[C@H](O)c2ccc(F)cc2)[C@@H](c2ccc(O)cc2)N1c1ccc(F)cc1,94.9%,113%,-3.46%,< 0%,< 0%,43.1%,61%,< 0%,< 0%,2.9%,4.53%,27.4%
Oc1c(C(Nc2nc3ccccc3s2)c2ccc(OC(F)F)cc2)ccc2cccnc12 (centres undefined),79.6%,74.4%,45.6%,26.7%,60.6%,70.5%,65.8%,22.2%,24.6%,12.2%,54.3%,52.7%
